TDP1 cell CPT = qHTS for Inhibitors of human tyrosyl-DNA phosphodiesterase 1 (TDP1): qHTS in cells in presence of CPT; chicken DT40 Tdp1-/-;hTDP1 cells + 20 nM CPT, ATP luminescence, 48 h; 420,000 compounds, 12% hits; Potency, µM (titrated, usually from 46.2 µM), actives largely listed as inhibitors; further: nearly all actives have a fitted effect of over 55% in size
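Chicken DT40 Tdp1-/- cells complemented with human TDP1, 400 cells/well, exposed to compounds plus 20 nM camptothecin for at least 48 h at 37 C; viability read as ATP content by CellTiter-Glo luminescence.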
TGFb SMAD3 inh = qHTS for Inhibitors of TGF-b; HepG2 CAGA-GFP TGF-b/SMAD3 reporter, GFP fluorescence, 18 h; TGF-beta stimulated, 500 pg/mL final; 410,000 compounds, 1.2% hits; Potency, µM (top dose mostly 46.1 µM), actives largely listed as inhibitors; AID 588855, 2011; further: nearly all actives have a fitted effect of over 65% in size
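HEPG2 CAGA-GFP, 1000 cells/well; 2 h settle, 37 C; cpd via pin tool; TGF-b 500 pg/mL final; 18 h, 37 C; GFP imaging ex488/em500-530; %Activity normalised to -TGF-b and +DMSO controls; CRC fit, curve class.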
HepG2 viability = qHTS for Inhibitors of TGF-b: Cytotox Counterscreen; Potency, µM (series often up to 46.1 µM), most hits filed as cytotoxic; HepG2 CAGA-GFP viability, ATP luminescence, 18 h; 410,000 compounds, 0.76% hits
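HepG2 CAGA-GFP cells (1000/well, DMEM with 1% FBS) received compound, then TGF-beta at 500 pg/mL final, and were incubated 18 hours at 37 degrees C. Viability was read by CellTiter-Glo luminescence. Media-only wells were set as complete cell-killing and DMSO as no toxicity.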
IL1B secr inh = qHTS for Inhibitors of Inflammasome Signaling: IL-1-beta AlphaLISA Primary Screen | 360,000 compounds, 4.7% hits | activity change, % at 57.5 µM | THP-1 LPS/ATP IL-1B secretion, AlphaLISA, 16 h; stronger effect = lower value | AID 743279, 2014; in the data active means activity change below about -50%; inconclusive means mostly about -30% to -49%
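THP-1 cells pretreated 1 hr with compounds (up to 57.5 uM final), then stimulated with LPS (250 ng/mL final) plus ATP (1.25 mM final); secreted IL-1B measured by AlphaLISA after 16 hr, decreased signal indicating inhibition.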
TDP1 cell noCPT = qHTS for Inhibitors of human tyrosyl-DNA phosphodiesterase 1 (TDP1): qHTS in cells in absence of CPT; DT40 Tdp1-/- hTDP1 cells, no CPT, ATP luminescence, 48 h; Potency, µM (doses to about 46.2 µM), most hits filed as inhibitors; 420,000 compounds, 15% hits; AID 686978, 2013; further: nearly all actives have a fitted effect of over 55% in size
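Seeded 400 DT40-hTDP1 cells/well (vehicle DMSO, no 20 nM CPT); pinned compounds; ≥48 hr at 37 °C; CellTiter-Glo luminescence as viability measure.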
TDP1 block = qHTS Assay for Inhibitors of Tyrosyl-DNA Phosphodiesterase (TDP1); 350,000 compounds, 0.28% hits; Potency, µM (top dose mostly 130 µM), hits mostly inhibitors; recombinant TDP1, AlphaScreen DNA substrate cleavage; further: nearly all actives have a fitted effect of over 40% in size
Target sequence (Q9NUW8 whole entry, looked up): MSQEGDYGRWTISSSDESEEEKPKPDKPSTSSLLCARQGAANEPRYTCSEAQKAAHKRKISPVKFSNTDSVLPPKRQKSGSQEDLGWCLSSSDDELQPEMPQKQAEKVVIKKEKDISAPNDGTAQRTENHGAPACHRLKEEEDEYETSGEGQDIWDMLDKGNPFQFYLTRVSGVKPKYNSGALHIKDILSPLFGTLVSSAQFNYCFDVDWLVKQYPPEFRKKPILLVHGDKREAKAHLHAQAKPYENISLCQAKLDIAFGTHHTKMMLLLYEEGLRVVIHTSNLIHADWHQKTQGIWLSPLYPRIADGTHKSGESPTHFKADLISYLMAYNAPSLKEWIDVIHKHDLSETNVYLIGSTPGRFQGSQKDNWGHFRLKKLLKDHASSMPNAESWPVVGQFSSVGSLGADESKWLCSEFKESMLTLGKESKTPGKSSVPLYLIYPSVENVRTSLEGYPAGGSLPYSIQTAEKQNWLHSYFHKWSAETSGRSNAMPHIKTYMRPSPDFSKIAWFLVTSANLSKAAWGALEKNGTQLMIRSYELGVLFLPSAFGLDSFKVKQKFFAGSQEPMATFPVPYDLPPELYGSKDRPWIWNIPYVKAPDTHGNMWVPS
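E. coli-derived human Tdp1, 1 nM final. Cpd preinc 15 min RT; substrate 15 nM final, 5 min RT; AS bead mix 10 ug/ml final, 10 min RT. Signal loss = tyrosine-FITC cleavage. No-enzyme wells = max signal.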
A number is an active result; i = inactive; ? = inconclusive; nt = no result given; [ ] = remark or other dose. The list is not random: actives were taken first. Their share in the collection is about 19%. Unless noted, the call rests on the fitted dose curve; in most records, active means well fitted curve in the direction sought with a large enough effect; inconclusive means small, poorly fitted or top-dose-only effect, or another doubt; inactive means no such curve, though single readings can be large; an effect the other way counts as inactive or inconclusive.

SMILES | TDP1 cell CPT | TGFb SMAD3 inh | HepG2 viability | IL1B secr inh | TDP1 cell noCPT | TDP1 block
C=CCOC(=O)C(C(C)=O)C(NC(=O)OC)c1cccc(C)c1 (configuration not stated) | nt | nt | nt | nt | nt | i[21 µM]
COc1ccc(N2C(=O)CS/C2=N\C(=S)Nc2ccccc2)cc1 | 6.5µM | ? | i | i | 5.8µM | i
O=C(NCC(=O)N1CC=C(c2ccccc2)CC1)c1ccco1 | i | i | i | i | i | i
CCOc1cc(/C=N\NC(=O)c2ccc(NC(=O)C(C)(C)C)cc2)ccc1OC(=O)c1cccc(C)c1 | 11.6µM | i | i | i | 8.2µM | i
CN(C)C(=O)c1c(NC(=O)c2ccco2)sc2c1CCCCC2 | ? | i | i | i | i | i
Cc1nn(C)c(C)c1/C=C(/C(=O)C(C)C)n1cncn1 | i | i | i | i | i | i
COc1ccc(OCCNC(=O)c2ccc(C)cc2)cc1 | i | i | i | i | i | nt
N#CCC(=O)N/N=C/c1ccc(Sc2nc3ccccc3s2)o1 | i | i | i | i | i | i
COc1ccc(CNc2oc(-c3ccc(COc4ccc(Cl)cc4)o3)nc2C#N)cc1 | i | ? | i | nt | ? | i
CN1C(=O)C(O)(CC(=O)c2ccncc2)c2ccccc21 (configuration not stated) | ? | i | i | -53 | ? | i
C=C(C)C1CC=C(C)C(OC(C)=O)C1 (configuration not stated) | nt | nt | nt | nt | nt | i
CN(c1ccc(C(=O)N2CCN(Cc3ccccc3)CC2)cc1)S(=O)(=O)c1ccccc1 | i | i | i | ? | 15µM | i
COc1ccc(C(=O)N2CCC3(CC2)CN(C(=O)NC(C)C)C3)cc1 | i | nt | nt | nt | i | nt
COc1ccc(CCNC(=O)c2ccc3c(Cl)c4c(nc3c2)CCCC4)cc1OC | 15µM | ? | i | nt | 4.1µM | i
Cc1ccc(C)n1-c1c(C(=O)NCCC(C)C)sc2ncccc12 | 16µM | ? | i | nt | 18µM | i
COc1ccc2c(CNCc3cccs3)c(C(=O)O)n(Cc3ccc(C)cc3)c2c1 | i | i | i | nt | i | i
CCCCNC(=S)N/N=C/c1sccc1C | 0.92µM | i | i | i | 1.5µM | i
Cc1ccc(-c2nc(SCC(=O)NCC3CCCO3)c(-c3ccc(C)cc3)[nH]2)cc1 (configuration not stated) | ? | ? | i | i | ? | i
CC(=O)c1sc(-c2ccc(F)cc2F)nc1C | i | i | i | i | i | i
COc1cccc(CNC(=O)C(NS(=O)(=O)c2cccs2)C(C)C)c1 (configuration not stated) | i | i | i | nt | i | i
COc1ccc(-c2cc(C(=O)NCCc3ccccc3)c3c(-c4ccc(Cl)cc4)[nH]nc3n2)cc1 | 11.6µM | i | i | nt | 10.3µM | i
Cc1ccc(-c2nnc(SCC(=O)NC3CCCC3)n2C)cc1 | i | i | i | i | i | nt
Cc1cc(C(=O)C(C)OC(=O)C2=NNC(=O)CC2)c(C)n1-c1ccc(OC(F)F)cc1 (configuration not stated) | ? | i | i | i | 21µM | i
O=C(O)c1nc2nc(Cl)c(Cl)nc2[nH]1 | i | i | i | i | i | nt
Cc1ccc2cc(C(c3nnnn3C3CCCC3)N(Cc3ccco3)Cc3cccs3)c(=O)[nH]c2c1 (configuration not stated) | 23.1µM | i | i | i | ? | i
SMILES | TDP1 cell CPT | TGFb SMAD3 inh | HepG2 viability | IL1B secr inh | TDP1 cell noCPT | TDP1 block
COc1cc(Cn2c3ccc(NC(=O)CC(C)(C)C)cc3c(=O)n2C)ccc1F | ? | i | i | i | ? | nt
COc1cccc(N(CC(=O)NC2CCCCC2)C(=O)CCCC(=O)Nc2ccccn2)c1 | i | i | i | i | i | i
NC(=S)N/N=C/c1cccc(/C=N/NC(N)=S)c1 | i | i | i | -100 | i | i
COc1ccc(CC(=O)Nc2ccc3nc(N4CCCCC4)cc(C)c3c2)cc1 | 23µM | ? | i | nt | ? | i
Clc1ccc(Cn2ncc3c(N4CCOCC4)ncnc32)cc1 | ? | i | i | i | 23.1µM | i
CC(=O)c1ccc2c(c1)Nc1ccccc1S2 | i | i | i | i | ? | i
Cc1ccc(/C=C/S(=O)(=O)NCC(=O)OCC(=O)NCc2ccccc2)cc1 | i | i | i | i | i | i
C/C(=N\NC(=O)c1ccccc1)c1ccccc1Br | 0.82µM | i | i | i | 0.65µM | i
CC(C)c1ccc(NC(=O)CNS(=O)(=O)c2ccc(F)cc2)cc1 | 16µM | i | i | i | 12µM | i
CCc1ccc2oc(-c3ccc(C)c(NC(=O)c4cc([N+](=O)[O-])ccc4N4CCOCC4)c3)nc2c1 | ? | i | i | nt | ? | i
COc1ccc(-c2cc3c(=O)n(CC(=O)N4CCCC4)ncn3n2)cc1 | i | i | i | i | i | i
CCN1C(=O)C(Cc2nc3ccccc3c(=O)n2-c2ccc(OC)cc2)c2ccccc21 (configuration not stated) | ? | i | i | nt | ? | i
CCc1cc(C(=O)Nc2cc(Cl)ccc2N2CCN(C)CC2)sc1C | ? | i | i | i | 23µM | i
COc1ccc(CNC(=O)c2cnc(N3CCCC3)nc2C)cc1 | i | i | i | nt | i | i
CCOC(=O)c1c(CC(C)C)csc1NC(=O)COC(=O)c1cc(OC)c(OC)cc1[N+](=O)[O-] | 11.6µM | i | i | i | 5.8µM | i
Cc1sc(NC(=O)CS(=O)(=O)c2ccccc2)c(C#N)c1C | i | i | i | i | i | i[0.505 µM]
O=C(NC1CCCCC1)C(c1ccncc1)n1c(=O)c(-c2cc3ccccc3[nH]2)nc2ccccc21 (configuration not stated) | 18µM | nt | nt | ? | ? | nt
COc1cc(-c2nnc(COc3ccc4cc(Br)ccc4c3)o2)cc(OC)c1OC | 23µM | i | i | i | 21µM | i
CCOc1cc(C2c3c(oc4ccc(F)cc4c3=O)C(=O)N2Cc2ccco2)ccc1O (configuration not stated) | i | i | i | nt | i | i
O=C1CCCC2=C1C(c1ccco1)Nc1ccc3ccccc3c12 (configuration not stated) | 21µM | i | i | i | 18µM | ?

Screening results: PubChem BioAssay, National Center for Advancing Translational Sciences (NCATS)
